Experimental data reported in PubChem BioAssay (NCATS).
Inconclusive results are not listed. A call without a number means that no potency is given here. Unmarked numbers belong to inactive results. Activity calls are given as the source filed them. Calls come from the whole dose curve; as a rule, active = well fitted inhibition curve with a large enough effect; inconclusive = small, poorly fitted or top-dose-only effect; inactive = flat fitted curve, though single readings scatter.

What follows are compounds tested against Glutathione peroxidase 1 (Homo sapiens) (UniProt P07203) (assay: Primary qHTS Assay for Inhibitors of Recombinant Selenoprotein Glutathione Peroxidase 1 (GPX1) (AID 1845191; note: nearly all actives have a fitted effect of over 65% in size)). Details: recombinant GPX1, GR-coupled NADPH fluorescence, 15 min; series mostly up to 48.8 µM; activity, negative = inhibition: at the top concentration.
Sequence of Glutathione peroxidase 1 (Homo sapiens) (P07203 whole entry, looked up): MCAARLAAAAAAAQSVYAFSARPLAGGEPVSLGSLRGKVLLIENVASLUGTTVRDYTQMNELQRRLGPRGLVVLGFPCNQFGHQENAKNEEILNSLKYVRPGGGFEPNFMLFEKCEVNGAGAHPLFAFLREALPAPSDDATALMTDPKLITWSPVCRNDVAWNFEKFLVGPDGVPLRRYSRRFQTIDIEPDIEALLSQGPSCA
From the text: Assay Provider: Elias S.J. Arner MD PhD.
Department of Medical Biochemistry and Biophysics
Karolinska Institutet, Solna, Stockholm, Sweden
Selenoprotein glutathione peroxidases (GPX), like the ubiquitously expressed GPX1 and the ferroptosis modulator GPX4, enact their antioxidant activities by reducing hydroperoxides using glutathione. […] GPX1 and GPX4 inhibitors have thus shown promise as anti-cancer agents. Existing inhibitors are often promiscuous, or modulate GPX activity only indirectly, so novel direct inhibitors identified through screening against GPX1 and GPX4 could be valuable. Here, we developed optimized glutathione reductase (GR)-coupled GPX assays for the biochemical high-throughput screen (HTS) of almost 12,000 compounds with known mechanisms of action. Initial hits were triaged using a GR counter-screen, assessed for isoform specificity using a separate GPX2 assay, and were assessed for general selenocysteine-targeting activity using a thioredoxin reductase (TXNRD1) assay. With this suite of assays, we identified novel GPX1/GPX2- and GPX4-specific inhibitors and can here present a validated pipeline for future discovery research for selenoprotein-targeting agents.
SEQUENCE No. (e.g., 1, 2, 3, etc.); […] (e.g., Cells, Incubation, Reagent, etc.); VALUE; DESCRIPTION.
1; Reagent 1; 3 uL; GPx1 enzyme or no enzyme control in 1536-well, black, solid Greiner assay plate.
2; Compound; 25 nL; Kalypsis pin tool (Wako USA) equipped with a 1536-well pin head.
3; Incubation; 30 min; room temperature.
4; Reagent 2; 1 uL; 10 nM GPX1, 1 mM GSH, 0.5 mM CHP, 0.5 mM NADPH, 100 nM GR, 0.01% BSA substrate
5; Detection; Fluorescence; ViewLux microplate reader, excitation 340 nm and emission 450 nm.
6; Incubation; 15 min; room temperature.
7; Detection; Fluorescence; ViewLux microplate reader, excitation 340 nm and emission 450 nm.
NOTES (numbers refer to Sequence numbers above)
1. 3 uL of 16.66 nM GPX1 and 0.016% BSA in assay buffer (50 mM Tris-HCl, 2 mM EDTA (pH 7.5), 150 mM NaCl) was added to columns 3-48 of 1536-well assay plates using a BioRAPTR Flying Reagent Dispenser (Let's Go Robotics (LGR), Carlsbad, CA). A no-enzyme control (0.01% BSA in TES assay buffer) was added to columns 1-2.
2. 25 nL of test compounds and DMSO controls were added to each well with a pin tool (Kalypsys).
3. The assay plates were incubated for 30 minutes at room temperature.
4. 1 uL of master mix (500 nM glutathione reductase (GR), 5 mM reduced glutathione (GSH), 2.5 mM NADPH in assay buffer) was added. 1 uL of cumene hydroperoxide (CHP) ([2.5 mM] in 50% EtOH) was then added within 5 minutes to initiate the reaction. Final concentrations were: 10 nM GPX1, 1 mM GSH, 0.5 mM CHP, 0.5 mM NADPH, 100 nM GR, 0.01% BSA.
5. Initial fluorescence readout (t=0) at 340/450 nm was measured using a ViewLux multimodal detector (PerkinElmer, Waltham, MA).
7. Endpoint fluorescence readout (t=15) at 340/450 nm was measured 15 min after room temperature incubation.
With `OCc1ccc(-c2nn(Cc3ccccc3)c3ccccc23)o1` the Potency was “inactive”. `CC1=C(C(=O)O)N2C(=O)[C@@H](NC(=O)C(N)c3ccccc3)[C@H]2SC1` (stereo not given in full) was tested, and the “activity, negative = inhibition” value was -16.4%. `CN(C)CCc1c[nH]c2ccc(C[C@H]3COC(=O)N3)cc12` was tested, and the Potency was “inactive”. In the case of `CN1CCN(c2c(F)cc3c(=O)c(C(=O)O)cn(CCF)c3c2F)CC1`, the “activity, negative = inhibition” value is reported as -14.4%. With `CC(C)C[C@H](NC(=O)[C@H](CCc1ccccc1)NC(=O)CN1CCOCC1)C(=O)N[C@@H](Cc1ccccc1)C(=O)N[C@@H](CC(C)C)C(=O)[C@@]1(C)CO1` the Potency was “inactive”. With `CNS(=O)(=O)CCc1ccc2[nH]cc(C3CCN(C)CC3)c2c1` the Potency was “inactive”. In the case of `CC1=NN(c2ccccc2)C(=O)C1`, the Potency is reported as “inactive”. In the case of `N[C@@H](Cc1ccc(O)c(O)c1)C(=O)O`, the Potency is reported as “inactive”. In the case of `Cc1c(-c2ccc(O)cc2)n(Cc2ccc(OCCN3CCCCCC3)cc2)c2ccc(O)cc12`, the Potency is reported as “inactive”. `Oc1c(Cl)cc(Cl)c2cccnc12` was tested, and the “activity, negative = inhibition” value was -4.81%. `NC(=O)c1cccnc1` was tested, and the “outcome” value was “inactive”. In the case of `CC(=O)[C@H]1CC[C@H]2[C@@H]3CCC4=CC(=O)CC[C@]4(C)[C@H]3CC[C@]12C`, the Potency is reported as “inactive”. In the case of `COc1c(N2CCNC(C)C2)c(F)cc2c(=O)c(C(=O)O)cn(C3CC3)c12` (stereo not given), the “activity, negative = inhibition” value is reported as -21.5%. With `COc1cc(NCc2ccc3nc(N)nc(N)c3c2C)cc(OC)c1OC` the Potency was “inactive”. In the case of `Cn1nnc2c(C(N)=O)ncn2c1=O`, the Potency is reported as “inactive”. `CCn1cc(C(=O)O)c(=O)c2cc(F)c(N3CCN(C)CC3)cc21` was tested, and the “outcome” value was “inactive”. For `COC(c1ccccc1)(c1ccccc1)[C@H](Oc1nc(C)cc(C)n1)C(=O)O`, the Potency was “inactive”. `CCn1cc(C(=O)O)c(=O)c2cc(F)c(N3CCNCC3)cc21` was tested, and the “activity, negative = inhibition” value was -11.2%. In the case of `COc1cc(NS(=O)(=O)c2ccc(N)cc2)nc(OC)n1`, the “activity, negative = inhibition” value is reported as -10.2%. `COc1ncnc(NS(=O)(=O)c2ccc(N)cc2)c1OC` was tested, and the Potency was “inactive”. For `C[C@]12C=CC(=O)C=C1CC[C@@H]1[C@@H]2C(=O)C[C@@]2(C)[C@H]1CC[C@]2(O)C(=O)CO`, the Potency was “inactive”. `CS(=O)(=O)c1ccc([C@@H](O)[C@@H](CO)NC(=O)C(Cl)Cl)cc1` was tested, and the “activity, negative = inhibition” value was -6.22%. `CC(C)OC(=O)C(C(=O)OC(C)C)=C1SC=CS1` was tested, and the Potency was “inactive”. For `C[C@@H]1CN(c2c(F)c(N)c3c(=O)c(C(=O)O)cn(C4CC4)c3c2F)C[C@H](C)N1`, the Potency was “inactive”. `Cn1c(=O)c2c(ncn2CC(O)CO)n(C)c1=O` (stereo not given) was tested, and the Potency was “inactive”. With `CCN(CC)CCn1c(=O)c(Cc2ccc(OC)cc2)nc2ccccc21` the Potency was “inactive”. In the case of `Cc1cccc(Nc2ccncc2S(=O)(=O)NC(=O)NC(C)C)c1`, the “activity, negative = inhibition” value is reported as -4.1%. For `NC(=O)c1ccc2[nH]ccc2c1`, the Potency was “inactive”. In the case of `CC(C)(C)C(=O)OCOP(=O)(COCCn1cnc2c(N)ncnc21)OCOC(=O)C(C)(C)C`, the Potency is reported as “inactive”. With `COc1cc2c(Nc3ccc(Br)cc3F)ncnc2cc1OCC1CCN(C)CC1` the Potency was “inactive”. In the case of `CNC(=O)c1cc(Oc2ccc(NC(=O)Nc3ccc(Cl)c(C(F)(F)F)c3)cc2)ccn1`, the Potency is reported as “inactive”. For `CCOCC(O)COc1ccc(NC(=O)CC[S+](C)C)cc1` (stereo not given), the Potency was “inactive”. `CNNCc1ccc(C(=O)NC(C)C)cc1` was tested, and the Potency was “inactive”. With `COc1cccc(N(C)C(=S)Oc2ccc3c(c2)CCCC3)n1` the “outcome” value was “inactive”. With `CC(C)(C#N)c1cc(Cn2cncn2)cc(C(C)(C)C#N)c1` the Potency was “inactive”. For `Cc1nnc(NS(=O)(=O)c2ccc(N)cc2)s1`, the Potency was “inactive”. In the case of `CO[C@@H]1[C@@H](OC(N)=O)[C@@H](O)[C@H](Oc2ccc3c(O)c(NC(=O)c4ccc(O)c(CC=C(C)C)c4)c(=O)oc3c2C)OC1(C)C`, the Potency is reported as “inactive”. With `NC(N)=NC(N)=NCCc1ccccc1` the “outcome” value was “inactive”. For `COc1nc(N)nc2c1ncn2[C@@H]1O[C@H](CO)[C@@H](O)[C@@H]1O`, the “outcome” value was “inactive”. With `CC(=O)Oc1ccccc1C(=O)Nc1ncc([N+](=O)[O-])s1` the “activity, negative = inhibition” value was -1.07%.
